According to PubChem BioAssay:
Active and inactive are the calls of the source.

Key:
[1] = biological target: Albumin (Bos taurus) (UniProt P02769); assay: bovine serum albumin binders on microarray, profiling panel, artefact control for SMM control protein annotation, biochemical, small-molecule microarray, Alexa647 label, 635/667 nm fluorescence (AID 1118); settings: BSA-A647 binding, fluorescence 635 nm, higher = more signal;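 further: score merges 667 nm emission intensity and signal-to-noise per printed compound spot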
[2] = small-molecule microarray binders of probe aXIP, primary screen, biochemical, NeuroSMM set, 635/667 nm fluorescence (AID 1119); settings: higher = more signal, called active from +8 up or from −8 down;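 further: probe is the protein aXip251-270 applied at 1 µg/mL to compound-printed slides; binding of probe to printed compounds measured as 667 nm fluorescence plus signal to noise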
[3] = small-molecule binders of probe aNOTCH3, primary screen, biochemical, small-molecule microarray, 635/667 nm fluorescence (AID 1120); settings: higher = more signal;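 further: probe is a biotin-tagged antibody raised against NOTCH3 rather than NOTCH3 protein; score merges spot fluorescence near 667 nm with spot signal to noise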
[4] = small-molecule binders of probe aNOTCH2, primary screen, biochemical, small-molecule microarray, 635/667 nm fluorescence (AID 1121); settings: higher = more signal;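 further: score merges feature fluorescence read at 667 nm with its signal to noise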
[5] = biological target: Carbonic anhydrase 2 (Homo sapiens) (UniProt P00918); assay: CAII small-molecule binders, profiling panel, biochemical, small-molecule microarray, Alexa647-labelled CAII (AID 1122); settings: CAII-A647 binding fluorescence, higher = more signal
[6] = COS7 lysate on small-molecule microarray, probe aHis, 635 nm (AID 1123); settings: COS7 cell lysate, fluorescence, higher = more signal;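 further: z-score combines 667nm fluorescence intensity with signal-to-noise per printed compound spot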
[7] = compound binding in COS7 lysate, probe aLAP1, primary screen, cell lysate, small-molecule microarray (AID 1124); settings: probe aLAP1, fluorescence, higher = more signal;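 further: lysate comes from COS7 cells expressing LAP1 and is applied at 0.3 µg/mL; score merges spot fluorescence near 667 nm with signal-to-noise over triplicate slides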
[8] = tested on: Sam68 (KHDRBS1); assay: Sam68 small-molecule binders, primary screen, biochemical, small-molecule microarray, 635 nm fluorescence (AID 1125); settings: small-molecule microarray binding, higher = more signal;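 further: score merges 667 nm channel intensity with signal to noise over triplicate slides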
[9] = tested on: Chordin-like protein 2 (CHRDL2); assay: CHRDL2 small-molecule binders, primary screen, biochemical, small-molecule microarray, 635 nm fluorescence (AID 1126); settings: small-molecule microarray binding, fluorescence 635 nm; higher = more signal;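 further: printed compound slides probed with Chrdl2 protein at 4 µg/mL for 1 h at 4 C; score merges 667 nm emission intensity with signal to noise over three replicate slides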
[10] = biological target: Concanavalin-A (Canavalia ensiformis) (UniProt P02866); assay: ConA small-molecule binders, primary screen, artefact control for SMM control protein annotation, biochemical, small-molecule microarray, Alexa647 label, 635 nm (AID 1127); settings: ConA-A647 binding fluorescence, higher = more signal;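 further: z combines 667 nm emission intensity with signal-to-noise across three replicate slides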
[11] = anti-His antibody binders, primary screen, artefact control for SMM control protein annotation, biochemical, small-molecule microarray, 635 nm fluorescence (AID 1128); settings: anti-His Alexa647 antibody binding, higher = more signal;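 further: score merges feature fluorescence with signal-to-noise for each printed compound spot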
[12] = tested on: Human papillomavirus type 1a E7 protein (residues 1-88); assay: HPV1a E7 small-molecule binders, primary screen, biochemical, small-molecule microarray, residues 1-88, 635 nm (AID 1129); settings: small-molecule microarray binding, fluorescence 635 nm; higher = more signal
[13] = biological target: Focal adhesion kinase 1 (Homo sapiens) (UniProt Q05397); assay: small-molecule microarray binders of FAK, primary screen, biochemical, 635/667 nm fluorescence, BSA, DTT (AID 1130); settings: PTK2 binding, 635 nm fluorescence, higher = more signal;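 further: composite of spot emission at 667 nm and signal to noise over triplicate slides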
[14] = tested on: Fibrinogen (Alexa647-labelled); assay: fibrinogen binders on compound microarrays, profiling panel, artefact control for SMM control-protein annotation, biochemical, small-molecule microarray, 635/667 nm fluorescence (AID 1131); settings: fibrinogen-A647 binding fluorescence, higher = more signal;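 further: z-score merges 667 nm fluorescence with per-spot signal-to-noise over triplicate slides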
[15] = biological target: Follistatin (Homo sapiens) (UniProt P19883); assay: follistatin binders on small-molecule microarrays, primary screen, biochemical, small-molecule microarray, 635/667 nm fluorescence (AID 1132); settings: FST binding, 635 nm fluorescence, higher = more signal
[16] = biological target: Fibroblast growth factor 2 (Homo sapiens) (UniProt P09038); assay: FGF2 binders on small-molecule microarrays, primary screen, biochemical, small-molecule microarray, 635/667 nm fluorescence (AID 1133); settings: small-molecule microarray binding, FGF2, fluorescence 635/667; higher = more signal
[17] = mitochondrial membrane potential change in A549 cells, profiling panel, cell-based, JC-1 fluorescence, basal, 24 h, 100 nL (AID 1138); settings: higher = more signal;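 further: A549 lung adenocarcinoma cells under basal conditions with no added stimulus; test concentration not given here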
[18] = tested on: Lefty1; assay: Lefty1 binders on small-molecule microarrays, primary screen, biochemical, small-molecule microarray, 635/667 nm fluorescence (AID 1139); settings: small-molecule microarray binding, fluorescence 635/667; higher = more signal
[19] = tested on: wheat germ agglutinin (Triticum aestivum), Alexa647-labelled; assay: wheat germ agglutinin binders on compound microarrays, profiling panel, artefact control for SMM control-protein annotation, biochemical, small-molecule microarray, 635/667 nm fluorescence (AID 1140); settings: WGA-A647 binding, 635 nm fluorescence, higher = more signal;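 further: score merges 667 nm feature emission with signal to noise over triplicate slides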
[20] = biological target: Luciferin 4-monooxygenase (Photinus pyralis) (UniProt P08659); assay: firefly luciferase enzyme inhibitors, primary screen, biochemical, luminescence, purified enzyme, 2006 set (AID 1141); settings: SteadyGlo luminescence, 30 min, higher = more signal, called active from +8 up or from −8 down;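 further: cell-free assay with purified firefly luciferase at 100 ng per well in PBS; test concentration not given here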
Luciferin 4-monooxygenase (Photinus pyralis), sequence (P08659 whole entry, looked up): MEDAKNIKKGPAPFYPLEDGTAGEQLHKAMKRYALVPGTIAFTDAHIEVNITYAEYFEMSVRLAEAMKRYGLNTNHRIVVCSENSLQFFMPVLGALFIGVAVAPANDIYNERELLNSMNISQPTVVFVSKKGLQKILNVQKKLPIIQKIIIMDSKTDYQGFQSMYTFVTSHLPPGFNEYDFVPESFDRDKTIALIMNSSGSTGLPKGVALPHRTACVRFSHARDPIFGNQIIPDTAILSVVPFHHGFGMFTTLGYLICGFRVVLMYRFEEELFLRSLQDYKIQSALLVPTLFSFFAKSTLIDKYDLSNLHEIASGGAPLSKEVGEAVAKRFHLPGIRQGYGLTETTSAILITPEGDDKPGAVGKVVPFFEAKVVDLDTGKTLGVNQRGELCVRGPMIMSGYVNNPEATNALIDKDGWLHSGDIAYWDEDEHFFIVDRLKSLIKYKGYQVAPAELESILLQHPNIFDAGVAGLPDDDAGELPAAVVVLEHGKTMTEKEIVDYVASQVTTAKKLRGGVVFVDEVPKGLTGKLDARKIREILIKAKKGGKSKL

Fibroblast growth factor 2 (Homo sapiens), sequence (P09038 whole entry, looked up): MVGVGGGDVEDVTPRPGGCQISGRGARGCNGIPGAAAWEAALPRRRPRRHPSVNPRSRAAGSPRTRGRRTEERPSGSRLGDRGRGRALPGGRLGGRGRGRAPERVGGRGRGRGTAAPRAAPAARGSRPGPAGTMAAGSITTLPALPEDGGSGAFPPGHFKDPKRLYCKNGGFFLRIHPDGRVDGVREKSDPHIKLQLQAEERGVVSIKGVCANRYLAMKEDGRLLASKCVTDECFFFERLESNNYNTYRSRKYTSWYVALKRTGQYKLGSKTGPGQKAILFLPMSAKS
Focal adhesion kinase 1 (Homo sapiens), sequence (Q05397 whole entry, looked up): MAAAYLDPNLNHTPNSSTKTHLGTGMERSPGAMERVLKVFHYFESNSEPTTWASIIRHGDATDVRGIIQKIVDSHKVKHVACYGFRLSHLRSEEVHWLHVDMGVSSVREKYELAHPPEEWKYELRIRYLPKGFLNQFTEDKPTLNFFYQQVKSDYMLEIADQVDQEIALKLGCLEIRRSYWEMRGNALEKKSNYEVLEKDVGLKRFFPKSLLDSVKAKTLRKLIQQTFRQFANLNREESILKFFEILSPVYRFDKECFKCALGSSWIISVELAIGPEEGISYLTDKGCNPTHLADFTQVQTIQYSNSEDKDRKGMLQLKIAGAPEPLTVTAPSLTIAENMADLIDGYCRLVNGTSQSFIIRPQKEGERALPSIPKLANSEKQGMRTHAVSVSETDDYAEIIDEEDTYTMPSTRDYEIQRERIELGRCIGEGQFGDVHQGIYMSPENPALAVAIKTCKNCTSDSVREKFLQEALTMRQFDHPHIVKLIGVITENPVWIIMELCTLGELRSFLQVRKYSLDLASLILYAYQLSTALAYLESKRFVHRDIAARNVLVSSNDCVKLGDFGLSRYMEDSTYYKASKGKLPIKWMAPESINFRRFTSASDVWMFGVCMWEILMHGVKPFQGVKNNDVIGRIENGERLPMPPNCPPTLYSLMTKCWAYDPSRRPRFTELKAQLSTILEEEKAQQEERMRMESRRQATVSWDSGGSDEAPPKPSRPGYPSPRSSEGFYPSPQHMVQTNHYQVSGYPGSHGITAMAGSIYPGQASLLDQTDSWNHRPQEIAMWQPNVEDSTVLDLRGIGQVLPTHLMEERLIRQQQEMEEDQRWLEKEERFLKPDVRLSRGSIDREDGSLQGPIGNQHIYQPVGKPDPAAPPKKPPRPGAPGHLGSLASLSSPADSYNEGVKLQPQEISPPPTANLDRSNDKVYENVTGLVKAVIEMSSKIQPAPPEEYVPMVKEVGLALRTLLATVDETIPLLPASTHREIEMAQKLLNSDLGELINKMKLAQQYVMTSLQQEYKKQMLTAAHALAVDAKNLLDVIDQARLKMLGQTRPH
Albumin (Bos taurus), sequence (P02769 whole entry, looked up): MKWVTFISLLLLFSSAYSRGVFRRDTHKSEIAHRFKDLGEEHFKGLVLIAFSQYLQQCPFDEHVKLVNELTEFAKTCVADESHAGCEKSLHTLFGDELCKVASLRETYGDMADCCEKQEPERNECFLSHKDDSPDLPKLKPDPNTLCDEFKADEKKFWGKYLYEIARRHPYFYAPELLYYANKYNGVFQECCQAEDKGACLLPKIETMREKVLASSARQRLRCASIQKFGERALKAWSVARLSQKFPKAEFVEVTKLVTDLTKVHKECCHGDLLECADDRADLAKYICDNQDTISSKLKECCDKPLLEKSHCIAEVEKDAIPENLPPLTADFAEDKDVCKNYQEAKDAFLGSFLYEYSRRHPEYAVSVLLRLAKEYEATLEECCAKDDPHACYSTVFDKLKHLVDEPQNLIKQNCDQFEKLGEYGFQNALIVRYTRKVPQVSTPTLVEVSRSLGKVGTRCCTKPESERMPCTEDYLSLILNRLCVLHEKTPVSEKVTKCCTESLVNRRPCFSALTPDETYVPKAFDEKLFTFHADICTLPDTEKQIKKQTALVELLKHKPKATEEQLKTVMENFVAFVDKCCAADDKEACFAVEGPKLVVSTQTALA
Follistatin (Homo sapiens), sequence (P19883 whole entry, looked up): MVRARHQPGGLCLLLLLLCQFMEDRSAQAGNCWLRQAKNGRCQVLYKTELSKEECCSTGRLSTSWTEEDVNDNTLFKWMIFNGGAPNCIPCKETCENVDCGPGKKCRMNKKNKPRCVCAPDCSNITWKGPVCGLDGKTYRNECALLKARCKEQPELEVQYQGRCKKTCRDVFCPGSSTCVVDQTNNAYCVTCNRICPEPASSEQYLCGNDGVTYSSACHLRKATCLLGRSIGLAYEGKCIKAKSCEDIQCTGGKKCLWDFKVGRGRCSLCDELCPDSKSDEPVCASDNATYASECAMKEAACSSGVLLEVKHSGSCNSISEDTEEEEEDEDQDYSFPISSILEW
Concanavalin-A (Canavalia ensiformis), sequence (P02866 whole entry, looked up): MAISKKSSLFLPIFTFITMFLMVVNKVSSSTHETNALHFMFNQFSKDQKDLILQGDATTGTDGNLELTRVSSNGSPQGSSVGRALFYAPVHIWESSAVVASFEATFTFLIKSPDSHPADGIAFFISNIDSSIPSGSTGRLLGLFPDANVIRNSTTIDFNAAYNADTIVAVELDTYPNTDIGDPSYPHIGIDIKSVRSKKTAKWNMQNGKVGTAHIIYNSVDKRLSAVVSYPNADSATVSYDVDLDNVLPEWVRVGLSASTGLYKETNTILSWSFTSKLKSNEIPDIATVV

Structure (SMILES) | composite z-score [1] | composite Z-score [2] | composite z-score [3] | composite z-score [4] | composite z-score [5] | composite z-score [6] | composite z-score [7] | composite z-score [8] | composite z-score [9] | composite z-score [10] | composite z-score [11] | composite z-score [12] | composite z-score [13] | composite z-score [14] | composite z-score [15] | composite z-score [16] | z-score [17] | composite z-score [18] | composite z-score [19] | z-score [20]
CCN(CC)c1ccc(N2CC=CC34O[C@@H]5C=CCOC(=O)[C@@H]5[C@H]3C(=O)N(C(CO)C(C)C)[C@@H]4C2=O)cc1 (stereo not given in full) | -0.819 | 0.316 (inactive) | -0.405 | -0.104 | -0.604 | -0.408 | 0.23 | -0.635 | -0.42 | -0.374 | -1.59 | -1.27 | -0.596 | -0.236 | -0.529 | -0.208 | 1.39 | -0.771 | -1.13 | -0.638 (inactive)
C=C(COC)C(=O)CC[C@H](OC(=O)c1ccccc1-c1ccccc1C(=O)O)c1ccccc1OCCO | -0.714 | 1.42 (inactive) | -0.0881 | -0.126 | 0.59 | 0.125 | 0.283 | 0.452 | -0.0006 | 0.7 | -0.307 | 0.536 | -0.203 | -0.591 | 0.905 | 0.855 | 0.904 | 0.655 | -0.179 | -3.05 (inactive)
C=CCC(OC(C)=O)[C@@H]1[C@@H](N(Cc2cccc3ccccc23)C(=O)c2cccc3ccccc23)c2cc(OCCCO)ccc2N1C(=O)Cc1ccc(OC)cc1 (stereo not given in full) | 0.107 | 0.464 (inactive) | 0.128 | -0.0797 | 0.447 | 1.04 | 0.484 | 0.457 | 0.0561 | -0.653 | 0.856 | 0.0512 | -0.0125 | 0.263 | 0.921 | 0.103 | 0.924 | 0.306 | 0.655 | -0.378 (inactive)
CCCCC(=C=CC[C@@H](O)c1ccc(OCCO)cc1)C[C@@H](O)c1cc(Cl)cc(Cl)c1O | 0.645 | 0.0371 (inactive) | 0.151 | -0.048 | 0.674 | 0.886 | 0.673 | 0.661 | -0.101 | 0.486 | 0.155 | 0.597 | 0.507 | 0.556 | 0.63 | 0.594 | 1.28 | 0.255 | 1.21 | -3.02 (inactive)
COC(=O)c1c2oc(c1C(=O)OC)C(=O)N[C@@H](C(C)C)Cn1nncc1C1(CCCCC1)NC(=O)N[C@H](CO)CC2 | 0.543 | 0.559 (inactive) | -0.126 | -0.131 | 0.86 | 0.942 | -0.162 | -0.0929 | -0.573 | 0.77 | -0.614 | -0.622 | 0.195 | -1.26 | -0.238 | 0.0484 | 2.33 | 0.0278 | -0.719 | -1.25 (inactive)
O=C1O[C@H](c2ccccc2)[C@H](c2ccccc2)N2[C@H]1[C@@H](C(=O)Nc1nc3ccccc3s1)[C@]1(C(=O)Nc3ccc(C#CCCO)cc31)[C@H]2c1ccccc1OCCO | 0.596 | 0.231 (inactive) | 0.0695 | -0.0155 | 0.671 | 2.43 | 0.849 | 1.31 | -0.0204 | 1.18 | 1.42 | 1.2 | 0.705 | 0.89 | 1.09 | 0.479 | -1.93 | 0.287 | 1.3 | -1.14 (inactive)
C=CCNC(=O)[C@@H]1[C@H]2C(=O)O[C@H](c3ccccc3)[C@H](c3ccccc3)N2[C@H](c2ccc(O)cc2)[C@@]12C(=O)N(C(=O)OCCOC)c1ccc(C#Cc3ccc(OC)cc3)cc12 | -0.0706 | 0.574 (inactive) | 0.13 | 0.0406 | 0.484 | 1.46 | 0.478 | 1.32 | 0.455 | 1.12 | 0.539 | 1.13 | 1.68 | 0.8 | 0.949 | 0.915 | -0.0671 | 0.544 | 1.06 | -1.23 (inactive)
COc1ccc([Si](C)(C)[C@@H]2[C@@H](CCn3cc(CCO)nn3)O[C@]3(C(=O)N(Cc4ccc(N5C(=O)c6cccc7cccc5c67)cc4)c4ccccc43)[C@H]2C)cc1 | 0.651 | 0.722 (inactive) | 0.102 | -0.061 | 0.356 | 0.961 | 0.234 | 1.1 | 0.157 | 1.12 | 1.51 | 0.914 | 0.87 | 0.688 | 0.499 | 0.103 | -0.37 | 0.518 | 1.2 | -0.685 (inactive)
